test system: T1, ASK1; details: concentration: 1 μM, replicates: in singlicate; n = 1
T1 construct: gene MAP3K5
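Further: KINOMEscan kinase panel screen.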

Row | Structure (SMILES) | %Inh
1 | O=C(Nc1ccc2c(c1)OCO2)NC1CCN(c2ccnc(NCc3ccc(F)cc3)n2)CC1 [GSK1379859] | 0%
2 | O=C(Nc1n[nH]c2cc(-c3ccccc3F)ccc12)C1CC1 [SB-733371] | 0%
3 | Cc1ccccc1COc1cc(-n2cnc3cc(Cl)ccc32)sc1C(N)=O [GW813349] | 18%
4 | Cc1nnc(-c2ccc(C)c(-c3ccc(C(=O)O)cc3)c2)o1 [GW608005] | 0%
5 | COc1ccc(-c2cc3c(C)nc(N)nc3n([C@H]3CC[C@H](O)CC3)c2=O)cn1 | 6%
6 | CCC(=O)c1c(-c2ccccc2)c2cc(Cl)ccc2c(=O)n1Cc1cc(S(C)(=O)=O)n(CC(F)F)n1 | 0%
7 | CC(C)(C)c1ccc(C(=O)Nc2cn3cc(-c4ccccc4)ccc3n2)cc1 | 40%
8 | Cc1c(Cn2c(C)nn3c(=O)cc(N4CCO[C@H](C)C4)nc23)cccc1C(F)(F)F [GSK2373690] | 11%
9 | COc1cccc(C2=C(Nc3cccc(C(=O)O)c3)C(=O)NC2=O)c1 [SB-390770] | 5%
10 | COc1cc2ncn(-c3cc(OCc4ccncc4)c(C(N)=O)s3)c2cc1OC [GSK336313] | 6%
11 | COc1ccc(-c2coc3ccc(-c4nnc(SCc5cccc(C#N)c5)o4)cc23)cc1 | 9%
12 | Nc1nc(-c2ccccc2F)c(-c2ccnc3ccccc23)s1 [GW560459] | 3%
13 | COC(=O)c1c(-c2ccccc2)c2cc(Br)ccc2c(=O)n1Cc1ccc(NC(=O)CCC(=O)O)cc1 | 2%

Source: PMC5540273 (PLoS ONE, 2017)
